# Source: PubChem BioAssay (NCATS)
# A number with no mark means an inactive call. Results filed as inconclusive are left out. Active and inactive are the calls of the source. Unless noted, the call rests on the fitted dose curve; in most records, active means well fitted curve in the direction sought with a large enough effect; inconclusive means small, poorly fitted or top-dose-only effect, or another doubt; inactive means no such curve, though single readings can be large; an effect the other way counts as inactive or inconclusive.
# Molecular target: Peroxisome proliferator-activated receptor alpha (Homo sapiens) (UniProt Q07869)
# Test: qHTS assay for small molecule agonists of the peroxisome proliferator-activated receptor alpha (PPARalpha) signaling pathway (AID 651778); further: % of control where 0% means no effect
# Settings: PathHunter PPARalpha complementation, chemiluminescence, 6 h; max response: hits give high values
# Summary of the method: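 Enzyme-fragment complementation assay in which ligand-bound PPARalpha translocates and forms an active enzyme that generates chemiluminescence. Cells were plated overnight, exposed to compound for 6 hr at 37 C, and then given detection reagent for 60 min at room temperature.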
# Sequence of Peroxisome proliferator-activated receptor alpha (Homo sapiens) (Q07869 whole entry, looked up): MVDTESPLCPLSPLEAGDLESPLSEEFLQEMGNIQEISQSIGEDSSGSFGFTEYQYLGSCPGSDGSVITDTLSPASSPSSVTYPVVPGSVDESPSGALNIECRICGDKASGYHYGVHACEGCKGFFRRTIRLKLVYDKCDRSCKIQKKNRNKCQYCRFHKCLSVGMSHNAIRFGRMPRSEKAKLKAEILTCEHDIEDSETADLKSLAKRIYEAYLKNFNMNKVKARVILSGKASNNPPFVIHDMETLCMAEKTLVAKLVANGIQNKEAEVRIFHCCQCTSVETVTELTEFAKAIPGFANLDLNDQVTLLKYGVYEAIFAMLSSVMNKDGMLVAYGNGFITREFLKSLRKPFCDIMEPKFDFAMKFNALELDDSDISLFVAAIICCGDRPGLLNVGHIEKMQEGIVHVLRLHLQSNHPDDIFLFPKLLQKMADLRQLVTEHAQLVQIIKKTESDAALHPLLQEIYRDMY
row,SMILES,max response
1,CC(C)NC(=O)N1CC(=O)N(c2cc(Cl)cc(Cl)c2)C1=O,0.394%
2,CC(C1CC1)C(O)(Cn1cncn1)c1ccc(Cl)cc1 (centres undefined),-1.34%
3,CON=C(C(=O)OC)c1ccccc1CO/N=C(\C)c1cccc(C(F)(F)F)c1,3.69%
4,CC(C)[C@H](C(=O)O[C@H](C#N)c1cccc(Oc2ccccc2)c1)c1ccc(Cl)cc1,0.0129%
5,CCOCn1c(-c2ccc(Cl)cc2)c(C#N)c(Br)c1C(F)(F)F,14.2%
6,N#CC(Br)(Br)C(N)=O,-5.1%

# Molecular target: Nuclear receptor ROR-gamma (Homo sapiens) (UniProt P51449)
# Test: qHTS assay for small molecule antagonists of the retinoid-related orphan receptor gamma (ROR-gamma) signaling pathway (AID 651802);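 further: luciferase reporter luminescence driven by ROR response element; on the % scale 0 is the no-effect control and ±100 the full control effect; nearly all actives have a fitted effect of over 60% in size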
# Settings: ROR-gamma antagonist cell reporter assay; series mostly up to 92.2 µM; activity change, negative = inhibition: at the top concentration
# Summary of the method: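 CHO cells with TET-inducible ROR-gamma and RORE-luciferase reporter, dosed then doxycycline-induced. After 16 h at 37C, One-Glo luminescence read; decreased signal indicates antagonism.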
# Sequence of Nuclear receptor ROR-gamma (Homo sapiens) (P51449 whole entry, looked up): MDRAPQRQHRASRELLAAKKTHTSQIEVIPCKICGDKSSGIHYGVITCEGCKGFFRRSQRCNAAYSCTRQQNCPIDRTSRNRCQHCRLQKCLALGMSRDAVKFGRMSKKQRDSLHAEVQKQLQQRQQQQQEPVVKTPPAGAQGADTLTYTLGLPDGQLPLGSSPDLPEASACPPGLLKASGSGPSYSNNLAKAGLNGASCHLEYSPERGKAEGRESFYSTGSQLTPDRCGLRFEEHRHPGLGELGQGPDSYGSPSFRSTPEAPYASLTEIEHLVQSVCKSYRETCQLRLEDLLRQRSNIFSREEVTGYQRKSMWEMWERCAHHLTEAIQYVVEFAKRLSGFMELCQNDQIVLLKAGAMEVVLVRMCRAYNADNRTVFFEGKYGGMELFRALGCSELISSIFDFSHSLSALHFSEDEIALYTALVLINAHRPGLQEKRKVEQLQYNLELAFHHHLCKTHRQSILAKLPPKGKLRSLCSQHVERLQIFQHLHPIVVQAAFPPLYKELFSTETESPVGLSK
row,SMILES,"activity change, negative = inhibition"
1,CC(CCl)OC(C)CCl (centres undefined),44.3%
2,OCC(CBr)(CBr)CBr,6.58%
3,c1c[nH]cn1,6.45%
4,Cc1ccc(N)c([N+](=O)[O-])c1,59.3%
5,c1ccc2c(c1)ccc1ncccc12,44.6%
6,O=C1OC(=O)c2c(Br)c(Br)c(Br)c(Br)c21,-14.9%
7,Cc1cccc(C)c1,-2.66%

# System: not listed separately
# Test: qHTS assay for small molecule agonists of the antioxidant response element (ARE) signaling pathway measured by Nrf2-dependant transcriptional activity (AID 720636; active means well fitted curve in the direction sought with a large enough effect in the repeat runs; an effect the other way counts as inactive or inconclusive; further: % of control where 0% means no effect)
# Settings: ARE-luc HepG2, Nrf2 luciferase reporter, 16 h; series mostly up to 92.4 µM; activation: at the top concentration
# Summary of the method: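 ARE-luc HepG2 cells carrying an Nrf2-responsive luciferase reporter, in medium with 1% dialyzed FBS, exposed to compound for 16 hr at 37 C, 5% CO2. Luminescence read 30 min after ONE-Glo addition.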
row,SMILES,activation
1,CC(C1CC1)C(O)(Cn1cncn1)c1ccc(Cl)cc1 (centres undefined),-0.793%
2,CON=C(C(=O)OC)c1ccccc1CO/N=C(\C)c1cccc(C(F)(F)F)c1,-0.679%
3,CCOCn1c(-c2ccc(Cl)cc2)c(C#N)c(Br)c1C(F)(F)F,-0.699%
4,N#CC(Br)(Br)C(N)=O,2.08%

# System: not listed separately
# Test: qHTS assay for small molecule agonists of the antioxidant response element (ARE) signaling pathway measured by Nrf2-dependant transcriptional activity - cell viability counter screen (AID 720653; active means well fitted curve in the direction sought with a large enough effect in the repeat runs; an effect the other way counts as inactive or inconclusive; further: on the % scale 0 is the no-effect control and ±100 the full control effect)
# Settings: ARE-bla HepG2 viability, CellTiter-Glo ATP luminescence, 16 h; max response: hits give low values
# Summary of the method: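 ARE-bla HepG2 cells treated with compounds for 16 h at 37C; this counter screen measures viability as intracellular ATP by CellTiter-Glo luminescence after 30 min at room temperature.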
row,SMILES,max response
1,CC(C)NC(=O)N1CC(=O)N(c2cc(Cl)cc(Cl)c2)C1=O,1.07%
2,ClC1=C(Cl)[C@]2(Cl)[C@H]3[C@H]([C@@H]4C=C[C@H]3C4)[C@]1(Cl)C2(Cl)Cl,-24.6%
3,CC(C1CC1)C(O)(Cn1cncn1)c1ccc(Cl)cc1 (centres undefined),-0.0614%
4,CC(C)[C@H](C(=O)O[C@H](C#N)c1cccc(Oc2ccccc2)c1)c1ccc(Cl)cc1,6.41%
5,CC(C)C(C(=O)OC(C#N)c1cccc(Oc2ccccc2)c1)c1ccc(Cl)cc1 (centres undefined),-14.8%

# System: not listed separately
# Test: qHTS assay for cell viability of HEK293 cells (AID 743288); further: nearly all actives have a fitted effect of over 50% in size; further: potency means the concentration at half of the fitted maximal effect; on max response: on the % scale 0 is the no-effect control and ±100 the full control effect
# Settings: ATP luminescence (CellTiter-Glo), 18 h; max response: hits give low values
# Summary of the method: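 Parental HEK293 cells were seeded at 2,000 cells/well, rested at least 5 h at 37 C, then exposed to compounds in DMSO for 18 h at 37 C. Viability was read as ATP-dependent luciferase luminescence after 30 min at room temperature.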
SMILES,max response,Potency
CC(C)NC(=O)N1CC(=O)N(c2cc(Cl)cc(Cl)c2)C1=O,-6.95%,
CC(C1CC1)C(O)(Cn1cncn1)c1ccc(Cl)cc1 (centres undefined),-14%,
CON=C(C(=O)OC)c1ccccc1CO/N=C(\C)c1cccc(C(F)(F)F)c1,-22.9%,
CC(C)[C@H](C(=O)O[C@H](C#N)c1cccc(Oc2ccccc2)c1)c1ccc(Cl)cc1,-17.9%,
CCOCn1c(-c2ccc(Cl)cc2)c(C#N)c(Br)c1C(F)(F)F,,7.94 µM (active)
CC(C)C(C(=O)OC(C#N)c1cccc(Oc2ccccc2)c1)c1ccc(Cl)cc1 (centres undefined),-26.6%,

# System: not listed separately
# Test: qHTS assay for cell viability of the p53RE-bla HCT-116 cell line (AID 743292); further: nearly all actives have a fitted effect of over 55% in size; further: potency means the concentration at half of the fitted maximal effect; on activity change, negative = cytotoxicity: on the % scale 0 is the no-effect control and ±100 the full control effect
# Settings: p53RE-bla HCT-116 viability, ATP luminescence, 16 h; series mostly up to 95 µM; activity change, negative = cytotoxicity: at the top concentration
# Summary of the method: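 CellSensor p53RE-bla HCT-116 cells (4,000/well) pre-incubated 5 h at 37 C, then exposed to compounds in DMSO for 16 h at 37 C. Viability read as ATP content by CellTiter-Glo luminescence after 30 min at room temperature.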
SMILES,"activity change, negative = cytotoxicity",Potency
CC(C)NC(=O)N1CC(=O)N(c2cc(Cl)cc(Cl)c2)C1=O,-10.1%,
ClC1=C(Cl)[C@]2(Cl)[C@H]3[C@H]([C@@H]4C=C[C@H]3C4)[C@]1(Cl)C2(Cl)Cl,,44.7 µM (active)
CC(C1CC1)C(O)(Cn1cncn1)c1ccc(Cl)cc1 (centres undefined),-10.8%,
CON=C(C(=O)OC)c1ccccc1CO/N=C(\C)c1cccc(C(F)(F)F)c1,-10.3%,
CC(C)[C@H](C(=O)O[C@H](C#N)c1cccc(Oc2ccccc2)c1)c1ccc(Cl)cc1,-17.5%,
CCOCn1c(-c2ccc(Cl)cc2)c(C#N)c(Br)c1C(F)(F)F,,6.31 µM (active)
CC(C)C(C(=O)OC(C#N)c1cccc(Oc2ccccc2)c1)c1ccc(Cl)cc1 (centres undefined),-12.5%,
N#CC(Br)(Br)C(N)=O,-5.73%,

# System: not listed separately
# Test: qHTS assay for small molecule activators of the human pregnane X receptor (PXR) signaling pathway (AID 720659; call rule not given here; further: 0% is about no effect)
# Settings: DPX-2 HepG2 CYP3A4-luciferase, 24 h; series mostly up to 92.3 µM; activation: at the top concentration
row,SMILES,activation
1,CC(C1CC1)C(O)(Cn1cncn1)c1ccc(Cl)cc1 (centres undefined),27.2%
2,CCOCn1c(-c2ccc(Cl)cc2)c(C#N)c(Br)c1C(F)(F)F,-12.2%
3,N#CC(Br)(Br)C(N)=O,10.2%
